Measured values: PubChem BioAssay (Tox21)
Records with an inconclusive call do not appear. Entries that show only a call come without a potency. The source made the active and inactive calls. Calls come from the whole dose curve; as a rule, active = well fitted activation curve with a large enough effect in the repeat runs; inconclusive = weak or mixed curves; inactive = flat fitted curve, though single readings scatter.

molecular target: Nuclear receptor subfamily 1 group I member 2 (Homo sapiens) (UniProt O75469); assay: Human pregnane X receptor (PXR) activation by small molecules, qHTS assay (AID 1346985); details: DPX-2 HepG2 CYP3A4-luciferase, 24 h; series mostly up to 38.3 µM; note: nearly all actives have a fitted effect of over 40% in size
Text: National Center for Advancing Translational Sciences [NCATS]
NIH Chemical Genomics Center [NCGC]
U.S. Environmental Protection Agency [EPA]
National Institutes of Environmental Health Sciences [NIEHS]
National Toxicology Program [NTP]
The Pregnane X receptor (PXR), a ligand activated nuclear receptor plays a critical role in the regulation of genes involved in drug metabolism and transporters. Activation of PXR may be involved in the unwanted adverse drug-drug interactions. […] Therefore, identification of compounds with the potential for PXR activation can be of importance in improving the efficacy of drugs with less toxicity and avoiding drug-drug interactions.
DPX-2 (Puracyp, Inc.) cell lines, used for screening against human PXR activation has HepG2 cells co-transfected with a PXR response element and a luciferase construct containing CYP3A4 promoter. Increase in luciferase activity can be used to identify the compounds that activate the PXR pathway.
DPX-2 cells were dispensed at 2,000 cells per well in 5uL of assay medium into white, solid-bottom 1536-well plates using a Multidrop Combi dispenser (Thermo Scientific). The assay plates were incubated at 37C for 5hr before transferring 23nL of test compounds dissolved in DMSO and positive control via Pintool station (Wako). The assay plates were incubated at 37C for 24hr. Then 5ul One-Glo assay reagent (Promega) was added to each plate by a Flying Reagent Dispenser (FRD, Aurora Discovery) and following 30 min incubation at room temperature, luciferase activity was quantified on a ViewLux plate reader (Perkin Elmer).
Potency is the fitted concentration of half-maximal effect.

SMILES	Potency
C[C@]12CCC(=O)C=C1CC[C@@H]1[C@@H]2CC[C@@]2(C)[C@H]1CC[C@]2(O)C(=O)CO	inactive
Cc1ccsc1C(=CCCN1CCC[C@@H](C(=O)O)C1)c1sccc1C	inactive
CN(CCCN1c2ccccc2CCc2ccccc21)CC(=O)c1ccc(Cl)cc1	22.4 µM (active)
CCCCCCCCCCCCCCCCOP(=O)([O-])OCC[N+](C)(C)C	inactive
CN1CCN(c2c(F)cc3c(=O)c(C(=O)O)cn4c3c2SCC4)CC1	inactive
CCCCc1ccc2nc(NC(=O)OC)[nH]c2c1	4.47 µM (active)
FC(F)(F)C(F)(F)C(F)(F)C(F)(F)C(F)(F)C(F)(F)C(F)(F)C(F)(F)Br	inactive
CCCCN1C[C@H](O)[C@@H](O)[C@H](O)[C@H]1CO	inactive
CN1CCN(c2c(F)cc3c(=O)c(C(=O)O)cn(CCF)c3c2F)CC1	inactive
C[C@@H](N)C(=O)O	inactive
C=CCc1cc(OC)c(O)c(C(=O)NCCO)c1	inactive
NCCC(O)(P(=O)(O)O)P(=O)(O)O	inactive
CC(=O)Oc1cc(C(C)C)c(OCCN(C)C)cc1C	inactive
CN1CCN(C2=Nc3ccccc3Oc3ccc(Cl)cc32)CC1	inactive
c1ccc(CN(CC2=NCCN2)c2ccccc2)cc1	inactive
CC1(C)O[C@@H]2C[C@H]3[C@@H]4CCC5=CC(=O)CC[C@]5(C)[C@@]4(F)[C@@H](O)C[C@]3(C)[C@]2(C(=O)CCl)O1	5.01 µM (active)
N#Cc1ccc(C(c2ccc(C#N)cc2)n2cncn2)cc1	inactive
COc1ccccc1N1CCN(CCCNc2cc(=O)n(C)c(=O)n2C)CC1	inactive
C[C@@H]1CN(c2c(F)c(N)c3c(=O)c(C(=O)O)cn(C4CC4)c3c2F)C[C@H](C)N1	inactive
CCCN(CCC)C(=O)C(CCC(=O)O)NC(=O)c1ccccc1 (stereo not given)	inactive

SMILES	Potency
CC1(C)S[C@@H]2[C@H](NC(=O)C(C(=O)O)c3ccccc3)C(=O)N2[C@H]1C(=O)O (stereo not given in full)	inactive
C[C@@H]1CN(c2c(F)c(F)c3c(=O)c(C(=O)O)cn(C4CC4)c3c2F)C[C@H](C)N1	inactive
CCc1cc(Cl)c(OC)c(C(=O)NC[C@@H]2CCCN2CC)c1O	25.1 µM (active)
OCc1ccccc1O	inactive
CN1CCN(C2=Nc3cc(F)ccc3Cc3ccccc32)CC1	22.4 µM (active)
CCC(=O)Nc1ccc(O)cc1	inactive
Cc1cc2c(s1)Nc1ccccc1N=C2N1CCN(C)CC1	inactive
CCC(=O)O[C@]1(C(=O)SCF)[C@H](C)C[C@H]2[C@@H]3C[C@H](F)C4=CC(=O)C=C[C@]4(C)[C@@]3(F)[C@@H](O)C[C@@]21C	0.447 µM (active)
Cc1c(C(=O)NCCO)[n+](=O)c2ccccc2n1[O-]	inactive
COc1ccccc1OCC(O)COC(N)=O (stereo not given)	inactive
Cc1ncc(CO)c(CN)c1O	inactive
COc1ccc(S(=O)(=O)Nc2nnc(CC(C)C)s2)cc1	inactive
CCN[C@H]1CN(CCCOC)S(=O)(=O)c2sc(S(N)(=O)=O)cc21	inactive
NC/C=C/C(=O)O	inactive
CCN(CCCc1ccccc1)CCCc1ccccc1	inactive
CO[C@@]1(NC(=O)CSCC#N)C(=O)N2C(C(=O)O)=C(CSc3nnnn3C)CS[C@@H]21	inactive
CCCNC(C)C(=O)Nc1c(C)csc1C(=O)OC (stereo not given)	inactive
COc1cc(N)c(Cl)cc1C(=O)NC1CCN(Cc2ccccc2)CC1	inactive
CCOC(=O)c1ccccc1O	inactive
Cc1c(-c2ccccc2)oc2c(C(=O)OCCN3CCCCC3)cccc2c1=O	inactive
